Experimental findings from PubChem BioAssay AID2289 (National Center for Advancing Translational Sciences (NCATS), 2010) are described below.

Molecules are shown by their SMILES. Among all 340,000 compounds or so, about 3,300 (0.97%) were called active. About 9% were inconclusive and are not listed. Calls follow the shape of the dose curve; as a rule, active = well fitted inhibition curve with a large enough effect; inconclusive = small, poorly fitted or top-dose-only effect, or effect the other way; inactive = flat fitted curve, though single readings scatter. Some of the results follow.
Potency is read from the fitted curve at half-maximal effect.

The nature of the test: qHTS Assay for Modulators of miRNAs and/or Inhibitors of miR-21. Also: nearly all actives have a fitted effect of over 55% in size. As to conditions: HeLa miR-21-FLuc reporter, luciferase luminescence, 48 h; actives lower the signal. From the text:
MLSCN Grant: 1 R21 NS059478-01 Assay Provider: Qihong Huang, The Wistar Institute NCGC Assay Overview: MicroRNAs (miRNAs) are endogenously encoded small (~20-25 nucleotides), nonprotein-coding RNAs that are involved in post-transcriptional repression of target messenger RNAs (mRNAs) (Le and Hannon, 2004). Estimated to be involved in the regulation of 30% of all protein-coding mRNAs (Filipowicz et al., 2008), miRNAs play a significant role in many biological processes including cellular differentiation and tissue development (Ghildiyal and Zamore, 2009).
NCGC Assay Protocol Summary: Reagents: HeLa cells stably expressing firefly luciferase (FLuc) under the control of a CMV promoter (upstream) and a miR-21 binding sequence directly downstream of the gene. These cells endogenously express miR-21. Control compounds used were compound C3 (provided by collaborator), N6-phenyladenosine (MP Biomedicals, 0215379625), and DMSO. Assay Summary: 6uL of HeLa miR-21-FLuc cells in assay buffer (DMEM, Invitrogen #21063-029; 10% FBS, HyClone #SH30071.03) were dispensed at 2000cells/well (3.3 x 10^5 cells/mL) into Greiner solid-white TC-treated 1536-well plates using a Multidrop Combi (Thermo Fisher Scientific). Plates were incubated for one hour at 37 degree Celsius, 95% humidity, 5% CO2. These assay plates were then treated with 23nL of compound or DMSO using a Kalypsys pin tool, which allows for delivery of a 24-point titration of each compound to the assay plate, with a final compound concentration ranging from approximately 40uM to 5pM. Assay plates were then incubated for 48 hours. After incubation, plates were allowed to come to RT for one hour prior to delivery of 3uL of 3X luciferase detection reagent. After a 15 minute incubation to allow for cell lysis, luciferase activity was measured using a ViewLux CCD imager (PerkinElmer), with an average exposure time of 2-12 seconds. Keywords: NIH Roadmap, MLPCN, MLSMR, qHTS, miR-21, microRNA, firefly luciferase, FLuc.
Background: Quantitative high-throughput screening tests each substance at several concentrations.
For `CC(=O)Nc1ccccc1C(=O)OCC(=O)c1ccccc1Cl`, the Potency is 14.7 µM (active).
Next, `CC1CCc2c(sc3nc(CSc4n[nH]c(N)n4)[nH]c(=O)c23)C1` (stereo not given): 16.5 µM (active); `O=C(c1cc(-c2cccc(Cl)c2)on1)N1CCOCC1`: 8.26 µM (active).
Next, `COc1ccc(-c2cc(=NCC(=O)O)c3ccccc3o2)cc1`: 3.69 µM (active); `O=C(NNc1c(F)c(F)cc(F)c1F)c1cc2ccccc2oc1=O`: 8.26 µM (active).
In the case of `CN(CC(=O)N1CCc2ccccc21)S(=O)(=O)c1cccs1`, the Potency is 5.85 µM (active).
On to `O=c1c2ccccc2[nH]c(=S)n1-c1ccc2c(c1)OCCO2`, for which the Potency is 7.36 µM (active).
Next, `O=C(NCC(c1cccnc1)N1CCOCC1)Oc1ccccc1` (stereo not given): 16.5 µM (active).
As for `CCCCn1c(O)c(/C(C)=N/NC(=O)Nc2ccccc2)c(=O)[nH]c1=O`, the figure is 11.7 µM (active).
As for `CCCCN1CC(O)=C(c2nc3ccccc3s2)C1=N`, the figure is 6.56 µM (active); as for `CCN(CC)C(=O)Oc1ccc2cc(Br)ccc2c1`, 11.7 µM (active).
For the compound `Cc1cc(C(=O)Nc2ccc3c(c2)OCCO3)nn1C(C)(C)C`, the Potency is 5.85 µM (active).
As for `CN1C(=O)/C(=C/c2ccc(N3CCCCCC3)o2)C(=O)NC1=S`, the figure is 0.826 µM (active).
As for `COc1ccccc1N=Nc1c(O)[nH]c(=S)[nH]c1=O`, the figure is 13.1 µM (active); as for `Cc1cccc(N=Nc2ccc(N(C)C)cc2)c1`, 2.93 µM (active); as for `CCN(CC)c1ccc(/C=C2\C(=O)NC(=S)N(C)C2=O)o1`, 1.31 µM (active).
In the case of `O=c1c2ccccc2nc(Cc2ccccc2)n1-c1ccccc1`, the Potency is 5.85 µM (active).
Next, `O=c1oc2ccccc2n1CCCOc1ccccc1`: 13.1 µM (active); `COc1ccc(-c2cc(=NCCC(=O)O)c3cc(C)ccc3o2)cc1`: 0.656 µM (active); `Cc1nc(Cl)sc1C(=O)Nc1ccc2ccccc2c1`: 5.85 µM (active).
Consider `COc1ccc(CCN2CCCC(CN(C)C(=O)c3cc(C)oc3C)C2)cc1` (stereo not given), for which the Potency was 4.65 µM (active).
Next, `O=C(Oc1ccc2cc(Br)ccc2c1)N1CCCCCC1`: 4.14 µM (active); `Cc1cnn(-c2cc(Oc3ccccc3)ncn2)c1`: 16.5 µM (active); `COC(=O)C(O)(c1ccc(NC(=O)NC2CCCCC2)cc1)C(F)(F)F` (stereo not given): 8.26 µM (active).
As for `Cn1cnc2cc(NC(=O)c3ccc(Cl)cc3)ccc21`, the figure is 1.85 µM (active).
Next, `COc1ccc(CNC(=O)c2ccc(C(C)C)cc2)cc1`: 3.29 µM (active); `Cc1cc(C(=O)Nc2ccccc2)nn1C(C)(C)C`: 2.07 µM (active).
On to `COc1ccc2nc(NC3=NCCN3)sc2c1`, for which the Potency was 1.65 µM (active).
Next, `BrCC1C[n+]2c(SCc3ccccc3)nc3sc4c(c3c2O1)CCCC4` (stereo not given): 16.5 µM (active).
As for `c1ccc(CN2CCc3nc4ccccc4cc3C2)cc1`, the figure is 14.7 µM (active); as for `O=C(CSCc1ccccc1)Nc1ccc2c(c1)OCO2`, 5.21 µM (active); as for `Cc1ccc(NC(=O)O/N=C/c2cccc([N+](=O)[O-])c2)cc1`, 16.5 µM (active).
For the compound `COc1ccc(-c2n[nH]c(=S)n2-c2ccc3c(c2)OCCO3)cc1OC`, the Potency is 16.5 µM (active).
`Cc1cccc(OCCn2c(=O)oc3ccc(C)cc32)c1`: the Potency was 14.7 µM (active).
As for `Cc1ccc(-c2nn(Cc3ccccc3)cc2C=O)cc1`, the figure is 6.56 µM (active); as for `O=c1cc(-c2ccc(O)c(O)c2)oc2cc(O)cc(O)c12`, 3.29 µM (active); as for `c1ccc2c(CN3CCCCCC3)c[nH]c2c1`, 2.93 µM (active).
As to `Nc1nc(SCc2ccc(Cl)cc2Cl)n[nH]1`, the Potency is 14.7 µM (active).
Next, `Cc1nc2ccc(NC(=O)c3ccc(Cl)s3)cc2s1`: 2.93 µM (active); `Cc1ccnc(SCc2nc3ccccc3s2)n1`: 7.36 µM (active).
As for `CC(C)(C)n1cc(C(=O)c2ccc3ccccc3c2O)cn1`, the figure is 0.233 µM (active).
As for `Cc1ccc(-c2cc(NC(=O)c3ccccc3)on2)cc1`, the figure is 2.93 µM (active); as for `Cc1ccc(NN=C2C(=O)OC(C)(C)OC2=O)c(C)c1`, 11.7 µM (active); as for `c1ccc(-c2nc(N3CCOCC3)s[n+]2-c2ccccc2)cc1`, 13.1 µM (active).
Consider `Cc1ccc(-c2nc(N3CCOCC3)s[n+]2-c2ccccc2)cc1`, for which the Potency was 5.21 µM (active).
Turning to `Cc1nc2ccc(NC(=O)C3COc4ccccc4O3)cc2s1` (stereo not given), the Potency is 7.36 µM (active).
Next, `Cn1nnc2cc(NC(=O)Nc3cccc(Cl)c3)ccc21`: 1.47 µM (active); `CN(C)C(=O)Oc1ccc2c(c1)O/C(=C\c1ccccc1)C2=O`: 4.65 µM (active).
As for `COc1ccc(NC(=O)CCCn2c(=O)oc3ccccc32)cc1Cl`, the figure is 9.27 µM (active); as for `O=C(Nc1nc2c(s1)CCCCCC2)Nc1ccc(F)cc1F`, 0.329 µM (active).
